High-throughput results: PubChem BioAssay, The Scripps Research Institute Molecular Screening Center
Shown are actives, neighbours in structure and some others; about 3.1% of the full set was active somewhere.
Rin1 Abl inh – inhibitors of human Rin1-Abl protein interaction; TR-FRET Rin1/Abl binding, biochemical; inhibition, % at 7.35 µM; 360,000 tested, 0.4% active; AID 588664; in the data active = inhibition above about 5%, passing the limit was not always enough
E coli Lon inh – E. coli protease La inhibition; P0A9M0; purified E. coli Lon protease, fluorescence polarization; inhibition, % at 7.94 µM; 360,000 tested, 0.42% active; AID 602123; in the data active = inhibition above about 13%, passing the limit was not always enough;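 note: 0% = enzyme with probe and DMSO and 100% = no enzyme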
PAFAH1B2 FP inh – blocks human PAF acetylhydrolase 1b catalytic subunit 2; inhibition, % at 3.39 µM; P68402; recombinant PAFAH1B2, FP-rhodamine activity probe, fluorescence polarization; 340,000 tested, 1.2% active;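 active = inhibition above the mean of all tested compounds plus 3 SD, cut at about 24% in these data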;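 note: 0% = enzyme with DMSO and 100% = wells lacking PAFAH1B2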
Target sequence (P68402 whole entry, looked up): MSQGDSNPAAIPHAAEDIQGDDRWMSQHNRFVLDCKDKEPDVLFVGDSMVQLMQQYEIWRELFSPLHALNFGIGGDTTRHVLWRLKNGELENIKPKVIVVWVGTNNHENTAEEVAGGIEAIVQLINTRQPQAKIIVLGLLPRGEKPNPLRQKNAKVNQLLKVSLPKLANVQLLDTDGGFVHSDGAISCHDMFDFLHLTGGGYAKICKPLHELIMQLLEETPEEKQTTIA
pPAFAH inh – pPAFAH (human) enzyme inhibition; inhibition, % at 3.39 µM; recombinant pPAFAH, FP-rhodamine probe fluorescence polarization; AID 463082; 330,000 tested, 1.5% active;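 active = inhibition above the mean inhibition across the screen plus 3 SD, cut at about 25% in these data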;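 note: inhibitors block binding of the rhodamine activity-based probe so polarization drops; 0% = enzyme with DMSO and 100% = wells lacking pPAFAH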
PAFAH2 FP inh – inhibitors of human PAFAH2; recombinant PAFAH2, FP-rhodamine activity probe, fluorescence polarization; inhibition, % at 3.39 µM; 340,000 tested, 0.99% active; AID 492956;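 active = inhibition above the mean over all tested compounds plus 3 SD, cut at about 30% in these data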;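 note: inhibitors block probe labeling of enzyme so polarization drops; 0% = enzyme with DMSO and 100% = wells lacking PAFAH2 protein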
PAFAH1B3 FP inh – PAFAH1B3 (human) inhibition; recombinant PAFAH1B3, FP-rhodamine probe, fluorescence polarization; inhibition, % at 3.39 µM; 340,000 tested, 0.28% active; AID 492972;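 active = inhibition above the screen-wide average of all tested compounds plus 3 SD, cut at about 25% in these data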;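 note: 0% = enzyme with DMSO only and 100% = wells lacking PAFAH1B3 protein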
Target sequence (Q15102 whole entry, looked up): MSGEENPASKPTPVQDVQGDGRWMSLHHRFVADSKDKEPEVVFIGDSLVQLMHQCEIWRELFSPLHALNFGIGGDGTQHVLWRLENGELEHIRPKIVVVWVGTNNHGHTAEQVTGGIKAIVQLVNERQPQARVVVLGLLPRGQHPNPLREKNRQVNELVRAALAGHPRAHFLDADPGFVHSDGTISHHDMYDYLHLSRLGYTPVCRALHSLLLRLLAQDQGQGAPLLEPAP
PAFAH2 confirm – confirmation of human PAFAH2 inhibitors; recombinant PAFAH2, FP-rhodamine activity probe, fluorescence polarization; shares compounds with PAFAH2 FP inh; 2,300 tested, 65% active; inhibition, % at 3.39 µM;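 active = mean inhibition over three repeats above a set limit taken from the earlier primary screen, cut at about 30% in these data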;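 note: inhibitor blocks binding of rhodamine activity probe so polarization falls; 0% = enzyme with DMSO and 100% = wells lacking PAFAH2 protein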
Starred values were filed as active, the others as inactive; / = no result given.

SMILES	Rin1 Abl inh	E coli Lon inh	PAFAH1B2 FP inh	pPAFAH inh	PAFAH2 FP inh	PAFAH1B3 FP inh	PAFAH2 confirm
CCOC(=O)C1=C(C)N(C[C@@H]2CC[C@@H](Cc3ccc(-c4ccccc4)cc3)O2)C(=O)NC1c1ccc(C(F)(F)F)cc1 (some centres not stated)	0.7	-3.5	7.5	7.9	1.4	2.2	/
COc1ccc(NC(=O)C2Cc3c(-c4cccc(C(C)=O)c4)ccnc3O2)cn1 (configuration not stated)	-3.2	7.0	/	/	/	/	/
Cc1ccc(C(=O)OCC(=O)NCc2ccco2)cc1S(=O)(=O)N1CCOCC1	2.0	-9.2	-0.5	17.3	44.5*	6.1	39.2*
O=C(COC(=O)c1ccc(Cl)s1)c1cc2ccccc2o1	-2.2	-4.9	2.1	20.5	38.3*	-0.6	17.2
COc1ccc(Nc2nc(N3CCOCC3)nc(N3CCOCC3)n2)cc1Cl	-2.9	1.7	1.6	6.9	4.9	10.0	/
O=C(C[C@@H]1C[C@@H]2c3cc(NS(=O)(=O)c4ccc(F)cc4)ccc3O[C@@H]2[C@@H](CO)O1)NC1CCCCC1	-0.6	4.4	/	/	/	/	/
O=C(COC(=O)c1ccc2c(c1)OCO2)NC1CCCCC1	-0.3	7.2	6.4	22.0	89.1*	6.4	81.9*
CC1(OC(=O)CCc2ccccc2)C(=O)C=C2C=C(c3ccc(C#N)cc3)N(Cc3ccccc3)C=C2C1=O (configuration not stated)	3.1	-3.9	-6.9	15.4	-0.2	-4.8	/
O=C(COC(=O)c1cc(S(=O)(=O)NCc2ccccc2)ccc1O)c1cc2ccccc2o1	-0.9	-2.3	23.0	15.3	57.9*	5.0	48.1*
CC(C)(C)C1CCC(=NOC(=O)c2ccc(F)cc2)CC1 (configuration not stated)	-2.3	9.3	5.1	5.3	80.7*	6.4	84.0*
C/C(CC(=O)Nc1ccc(N(C)C)cc1)=N\NC(=O)c1ccc(F)cc1	0.1	-1.1	0.0	0.9	-7.3	5.1	/
CC(NC(=O)CCN1C(=O)c2ccccc2C1=O)c1ccccc1 (configuration not stated)	-0.8	-3.7	6.8	-4.8	-3.2	6.5	/
O=C(O)CN1C(=O)/C(=C\c2cccc(OCc3ccccc3F)c2)SC1=S	6.0	4.1	11.6	-13.6	10.6	9.8	/
COc1ccc(/C=C2/SC(c3ccc(C)cc3)=NC2=O)cc1OC	3.1	-145.7	2.6	4.0	38.4*	3.0	26.4
Cc1c(C(=O)N2CCN(CCc3ccccn3)CC2)oc2ccc(Cl)cc12	-2.8	-3.6	-1.5	3.1	2.9	-1.5	/
O=C(ON=C1CCN(S(=O)(=O)c2ccccc2)CC1)c1ccc(F)cc1	1.2	-7.5	8.8	6.5	87.2*	5.4	84.0*
CC1=C(C#N)C(=O)NC(=O)/C1=C\c1ccc(-c2cc(C)c(C)cc2[N+](=O)[O-])o1	-1.9	4.4	24.1	/	31.7*	17.3	14.4
CCOC(=O)N1CCN(c2ccccc2OC)CC1	-0.5	-2.7	-0.2	5.7	-3.4	-1.0	/
Cc1oc2c(c1C(=O)NCc1cccnc1)C(=O)c1ccccc1C2=O	/	/	/	1.0	/	/	/
Cc1cc(C(=O)NNC(=O)CCCOc2ccccc2)c(C)o1	-1.3	-6.0	7.4	-2.8	3.3	4.4	/
CC[C@H](C)[C@H](NC(=O)OCc1ccccc1)C(=O)OCC(=O)N1CCN(c2ccc(OC)cc2)CC1	3.2	-1.2	-0.6	/	-0.8	5.6	/
O=C1OC(c2ccc3c(c2)OCO3)N(C(=O)c2ccc(Cl)c(Cl)c2)c2ccccc21 (configuration not stated)	0.7	0.1	4.6	-11.4	47.8*	0.3	47.0*
CC1CC1C(=O)OCC(=O)NCc1ccccc1Cl (configuration not stated)	-4.9	-4.2	3.5	6.2	68.4*	17.8	55.7*
O=Cc1ccc(OC(=O)CCCCC(=O)Oc2ccc(C=O)cc2)cc1	6.4	0.7	3.9	-1.8	34.4*	0.2	1.5
Cc1cc(C(=O)N2CCN(Cc3ccccc3)CC2)ccc1[N+](=O)[O-]	0.5	-7.1	-1.9	-6.2	119.2*	9.9	2.4
SMILES	Rin1 Abl inh	E coli Lon inh	PAFAH1B2 FP inh	pPAFAH inh	PAFAH2 FP inh	PAFAH1B3 FP inh	PAFAH2 confirm
CC1(C)Cc2c(cnn2-c2cccc(F)c2)C(NC(=O)c2ccc[n+]([O-])c2)C1 (configuration not stated)	3.5	1.0	2.9	/	-2.8	10.0	/
Cc1cccc(C(=O)O/N=C2\CCS(=O)(=O)c3sccc32)c1	3.3	-11.8	3.8	16.4	77.9*	6.5	76.7*
O=C(O/N=C1\CCCc2ccccc21)c1cccs1	-2.4	9.7	4.0	-0.6	42.0*	4.2	-5.4
O=C(CN1CC(c2ccccc2)CC1=O)Nc1ccc2c(c1)OCO2 (configuration not stated)	-1.0	1.9	0.0	2.5	31.9*	-6.2	13.8
COc1ccc(C(=O)OCC(=O)NCc2ccco2)cc1S(=O)(=O)N1CCN(c2cccc(Cl)c2)CC1	-2.6	6.0	-0.1	14.7	32.4*	8.8	35.4*
CSc1nc(N)nc2c1ncn2CC(=O)N[C@H](CO)Cc1c[nH]c2ccccc12	1.1	-7.1	7.1	3.2	38.4*	-1.0	3.5
O=C(COC(=O)CC1CC2CCC1C2)NCc1ccccc1 (configuration not stated)	5.1	2.9	12.8	22.5	45.7*	14.0	29.2
CC(=O)C(Cc1ccccc1)NC(=O)COC(=O)c1cccc(C)c1[N+](=O)[O-] (configuration not stated)	1.1	-6.7	6.7	6.3	35.5*	13.8	13.8
CCCC(=O)N1CCCC1(C)C(=O)NCCc1ccccn1 (configuration not stated)	0.2	7.5	/	/	/	/	/
O=C(Nc1ccc(Cl)cc1)Nc1cccc2nsnc12	1.0	2.1	0.5	-15.8	-17.7	-9.3	/
O=C(c1ccc(N2CCOCC2)c([N+](=O)[O-])c1)N1CCCC(C(F)(F)F)C1 (configuration not stated)	-1.3	-2.1	5.5	2.4	7.6	9.6	/
Cc1cc(C)c2nc(N3CCCC(C(=O)NC4CCCC4)C3)sc2c1 (configuration not stated)	6.1	3.4	4.0	-1.2	-8.3	3.8	/
Cc1cnc(C(=O)OC(C)C(=O)NC2CCCc3ccccc32)cn1 (configuration not stated)	1.1	-11.5	4.1	-1.8	-1.4	-0.9	/
Cc1sc2nc(SCC(=O)Nc3cccc(S(N)(=O)=O)c3)[nH]c(=O)c2c1C	1.9	-13.3	2.8	9.7	35.3*	6.2	15.9
CCCCN([C@H](CO)C(C)C)S(=O)(=O)c1ccccc1Br	1.0	11.0	1.1	-2.4	3.8	11.2	/
O=C(COC(=O)c1ccco1)Nc1cccc(S(=O)(=O)N2CCCCC2)c1	-0.7	-14.7	5.1	-1.7	48.5*	-1.0	40.8*
CC1CCCC(NC(=O)COC(=O)c2ccc3c(c2)OCCO3)C1C (configuration not stated)	3.6	9.5	3.3	13.6	83.6*	7.6	76.5*
COc1ccc(/C=C/C(=O)OCC(=O)NC2CC2)c(OC)c1	0.5	-10.6	0.9	3.9	82.9*	9.8	79.2*
CC(=O)Oc1ccc2nc(/C=C/c3ccccc3)oc(=O)c2c1	1.9	-5.7	2.0	0.2	76.2*	5.4	71.0*
O=C(CCCOC(=O)c1ccc(O)cc1)c1ccccc1	2.1	-10.3	8.1	12.9	49.9*	8.2	44.8*
COc1ccccc1C(=O)NC(=O)COC(=O)c1nccnc1N	1.5	-4.4	4.0	6.1	-9.5	0.8	/
